Sampled rows, rich in hits. Any-hit rate of the full collection: about 2.4%.
TNF death inh – inhibitors of TNF-alpha triggered necroptosis, primary screen, cell-based, Jurkat FADD-/-, single concentration | Jurkat FADD-/- TNF necroptosis rescue, ATP luminescence, 24 h; 0 = TNF only, 100 = no-TNF cells | activation (protection from cell death), % at 10 µM | 220,000 compounds, 0.068% hits | AID 463075, 2010;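 active = activation, meaning protection from cell death, of at least 50% relative to plate controls; inactive = activation below 50%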;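 also: necroptosis triggered by 40 ng/mL TNF-alpha added together with compound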
WT yeast gro inh – growth inhibition of WT strain, primary screen, mitochondrial fusion inhibitor project, WT and mutant strains, chemical genetic; inhibition, % at 10 µM; mitochondrial fusion phenotypic screen; 190,000 compounds, 2.1% hits; AID 1362, 2008; in the data active = inhibition above about 58%; tested in S. cerevisiae
DTT redox prof – compounds producing H2O2 with reducing agent – biochemical, NIH compound library profiling, artefact control for MLSCN library redox annotation, primary screen | DTT-dependent redox cycling H2O2, phenol red/HRP absorbance; 100% = 100 µM peroxide control, 0% = buffer | 200,000 compounds, 0.03% hits | activation, % at 10 µM;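 active = activation of at least 50% relative to the plate's high and low controls in the primary single-dose screen; inactive = activation below 50%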;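 also: compound incubated with DTT at 0.8 mM final as the reducing agent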
zVAD death inh – inhibitors of zVAD-triggered necroptosis, primary screen, L929 cells; L929 zVAD necroptosis rescue, ATP luminescence, 24 h; with zVAD 60 µM; viability rescue, % at 10 µM; 220,000 compounds, 0.38% hits;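 active = activation, scaled between plate controls, above about 75%, limit read from the data; inactive = activation under that limit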;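 also: 0% = zVAD with DMSO and 100% = DMSO alone without zVAD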
PKD1 inh – inhibitors of human PKD1 kinase, biochemical, fluorescence polarization | Serine/threonine-protein kinase D1 (Homo sapiens), Q15139 | PKD1 kinase fluorescence polarization assay | inhibition, % (no concentration beside the values) | 200,000 compounds, 0.056% hits; in the data active = inhibition above about 50%
Target sequence (Q15139 whole entry, looked up): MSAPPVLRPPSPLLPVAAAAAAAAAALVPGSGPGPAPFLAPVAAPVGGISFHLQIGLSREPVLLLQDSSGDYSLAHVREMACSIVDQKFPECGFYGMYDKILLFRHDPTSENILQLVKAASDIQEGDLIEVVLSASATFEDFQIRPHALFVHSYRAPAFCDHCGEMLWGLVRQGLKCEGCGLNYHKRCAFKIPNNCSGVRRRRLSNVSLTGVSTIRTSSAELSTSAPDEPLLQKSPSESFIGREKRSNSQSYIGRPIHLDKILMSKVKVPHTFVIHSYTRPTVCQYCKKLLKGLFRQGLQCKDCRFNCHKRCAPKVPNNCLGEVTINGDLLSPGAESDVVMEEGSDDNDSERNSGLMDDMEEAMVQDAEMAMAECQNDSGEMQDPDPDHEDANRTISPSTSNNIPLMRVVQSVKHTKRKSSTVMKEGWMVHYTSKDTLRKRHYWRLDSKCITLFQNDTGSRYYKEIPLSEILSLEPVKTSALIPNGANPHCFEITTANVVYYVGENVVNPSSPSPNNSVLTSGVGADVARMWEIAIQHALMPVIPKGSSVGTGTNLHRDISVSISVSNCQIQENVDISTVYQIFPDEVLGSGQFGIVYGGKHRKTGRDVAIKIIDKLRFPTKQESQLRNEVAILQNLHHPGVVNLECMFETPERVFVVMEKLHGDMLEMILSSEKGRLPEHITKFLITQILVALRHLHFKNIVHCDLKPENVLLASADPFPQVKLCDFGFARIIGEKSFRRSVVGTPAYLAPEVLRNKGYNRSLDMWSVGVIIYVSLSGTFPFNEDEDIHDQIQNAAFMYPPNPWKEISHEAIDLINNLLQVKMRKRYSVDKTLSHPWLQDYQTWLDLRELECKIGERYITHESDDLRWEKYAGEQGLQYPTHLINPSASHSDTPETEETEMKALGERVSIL
PERK inhibitor – block of dimerizer-induced PERK translation repression, primary screen, PERK inhibitor project, CHO PERK-DD cells, SEAP luminescence, HTS; Eukaryotic translation initiation factor 2-alpha kinase 3 (Homo sapiens), Q9NZJ5; CHO PERK-DD fusion, SEAP luminescence translation reporter; inhibition, % at 5.6 µM; 220,000 compounds, 0.17% hits; AID 1416, 2008;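 active = inhibition above the mean inhibition of all tested compounds plus 3 SD, set separately per screening campaign, cut at about 2.9% in these data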;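 also: PERK kinase domain activated by AP20187 dimerizer at 100 nM; 0% = DMSO with dimerizer and 100% = rapamycin at 8.4 µM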
DTT redox conf – generates H2O2 by DTT-dependent redox cycling, confirmed in dose response. phenol red-HRP absorbance. shares compounds with DTT redox prof. EC50, µM. 60 compounds, 40% hits;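 active = EC50 under a set limit for hydrogen peroxide production with the reducing agent DTT present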
zVAD necrop conf – inhibitors of zVAD-triggered necroptosis in L929, confirmation, L929 cells, duplicate runs; activation (protection from necroptosis), % at 10 µM; shares compounds with zVAD death inh; 760 compounds, 16% hits; L929 zVAD-induced necroptosis rescue, ATP luminescence, 24 h; AID 463117, 2010;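 active = mean protection from necroptosis of at least 50% over duplicate tests; inactive = mean protection below 50%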;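 also: 0% = cells with zVAD alone and 100% = vehicle cells without zVAD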
* marks the source's active call; other numbers are inactive results; x = no result shown.

SMILES | TNF death inh | WT yeast gro inh | DTT redox prof | zVAD death inh | PKD1 inh | PERK inhibitor | zVAD necrop conf | others
CC(C)CN(C(=O)COC(=O)c1ccc([N+](=O)[O-])o1)C1CCS(=O)(=O)C1 (stereo not drawn) | 0.4 | -1.9 | 121.7* | 0.8 | -9.0 | 0.9 | x | DTT redox conf=>50
CCOc1ccc(C(C)NC(=S)NC2CCCCC2)cc1OCC (stereo not drawn) | 1.9 | 33.3 | -2.1 | 0.3 | -7.9 | 1.0 | x
COc1ccc(OCC(=O)Nc2ccc(C)c(S(=O)(=O)N(C)C)c2)cc1 | -0.3 | 6.9 | -1.2 | 80.6* | -3.5 | -0.1 | 2.4
O=C(O)c1ccc(/C=N/Nc2nc3ccccc3[nH]2)cc1 | -2.2 | x | x | -0.1 | x | 0.4 | x
CCSS(=O)(=O)c1cccc2cccnc12 | -1.4 | x | x | 0.0 | x | 0.6 | x
C(=N\Nc1nc2ccccc2[nH]1)/c1ccncc1 | 30.4 | -0.7 | -0.4 | 78.0* | -3.4 | -0.1 | 50.9*
Cc1ccc2nc(NC(=O)C3CCN(S(=O)(=O)c4cccc5nsnc45)CC3)sc2c1 | 2.5 | 38.8 | 0.0 | 4.9 | -0.9 | -0.7 | x
O=S(=O)(Nc1cc2nc3ccccc3nc2n1Cc1ccccc1)c1ccc(Cl)cc1 | -3.0 | -5.1 | 85.0* | 3.3 | -5.7 | 0.7 | x | DTT redox conf=>50
COc1cc2oc(-c3ccc(O)cc3)cc(=O)c2c(O)c1OC | -11.1 | x | x | 78.4* | x | x | 42.4
NC(=O)C(C(=O)/C=C/c1ccc(Cl)cc1)=C1SCCS1 | 13.3 | x | x | 81.8* | x | 0.5 | 1.1
COc1ccc(OCCc2nnc(N)s2)cc1 | -1.0 | 11.0 | -3.9 | -0.2 | -8.6 | 0.5 | x
O=c1cc(-c2ccc(F)cc2)[nH][nH]1 | 0.1 | -3.7 | -0.5 | 0.4 | 10.1 | 0.9 | x
CC(=O)Nc1cc(OC(C)=O)c2nonc2c1OC(C)=O | -16.7 | x | 113.1* | -0.6 | 4.2 | -0.7 | x | DTT redox conf=7.85*
COc1ccc(CCC(=O)N2CCCSC2=Nc2ccc(C(C)=O)cc2)cc1 | 5.6 | -5.6 | -0.1 | 0.4 | -3.6 | 0.2 | x
COc1ccc2c(Cl)c(C(=O)NN3CCN(C)CC3)sc2c1 | 4.3 | 11.9 | -0.1 | 12.0 | -4.2 | 0.0 | x
CNC1=C(N(C(C)=O)c2ccc(Br)cc2)C(=O)c2ccccc2C1=O | -10.9 | -5.0 | 107.6* | 15.1 | -11.7 | -0.4 | x | DTT redox conf=>50
O=C(O)CCc1ccc(-c2ccccc2)n1Cc1ccco1 | 0.8 | -0.4 | -0.1 | 1.1 | -1.3 | 0.3 | x
CCOc1ccc(/C=N/Nc2ccccn2)cc1 | 12.3 | 6.3 | -2.0 | 77.6* | 3.2 | 0.4 | 3.9
O=C(c1ccc(NC(=S)NCc2ccco2)cc1)N1CCCCC1 | -0.3 | 8.0 | -0.5 | 0.3 | -2.4 | 1.7 | x
CC1CCCCC1NC(=O)Cn1nnc(-c2ccc(Cl)cc2)n1 (stereo not drawn) | -1.0 | -1.1 | -3.5 | 78.2* | -11.0 | 0.8 | 3.4
O=C(NCc1ccco1)c1cc(-c2ccc(F)cc2)on1 | -1.2 | -0.4 | 0.1 | 0.8 | 2.5 | 0.9 | x
CC(C)(C)c1cc(NCc2ccccn2)n2ncc(-c3ccc(Cl)cc3)c2n1 | 3.6 | x | x | 77.3* | x | 0.9 | 1.1
Cc1ccc(C(=O)C(C)OC(=O)c2ccccc2[N+](=O)[O-])cc1 (stereo not drawn) | 0.9 | -2.6 | -0.4 | 0.5 | -2.2 | -1.0 | x
COc1cccc(C(=O)COC(=O)CCC(=O)NC2CCCCC2)c1 | 0.9 | -24.6 | -0.3 | 8.8 | -4.2 | 0.5 | x
Cc1ccccc1NC(=O)COC(=O)CCc1ccccc1 | 1.0 | -0.9 | 0.1 | 2.2 | -3.2 | -0.3 | x
SMILES | TNF death inh | WT yeast gro inh | DTT redox prof | zVAD death inh | PKD1 inh | PERK inhibitor | zVAD necrop conf | others
CCn1nc([N+](=O)[O-])c(C(C#N)c2nc3ccccc3n2C)c(Cl)c1=O (stereo not drawn) | -2.0 | -16.0 | -0.1 | 0.9 | -0.7 | 1.1 | x
O=C(/C=C/c1ccc(Cl)cc1)NCCSc1ccccc1 | -2.2 | 4.4 | 2.6 | 0.5 | -12.6 | 1.4 | x
COc1ccc(/C=N/Nc2ccccn2)cc1O | 59.5* | x | x | 89.6* | x | 1.2 | 64.5*
Cc1cc(C)c(S(=O)(=O)/N=C2/C=C(Sc3ncn[nH]3)C(=O)c3ccccc32)cc1C | -8.5 | 26.4 | 142.9* | 1.4 | -11.9 | 0.9 | x | DTT redox conf=23.3*
O=S(=O)(Nc1c(S(=O)(=O)c2ccccc2)c2nc3ccccc3nc2n1C1CCCCC1)c1ccccc1 | -1.3 | -2.3 | 95.5* | 2.3 | 5.7 | 0.8 | x | DTT redox conf=12.3*
CCC(CO)NC(=O)c1ccccc1C(F)(F)F (stereo not drawn) | 0.6 | x | x | 0.4 | x | 0.4 | x
COC(=O)c1ccc(/C=N/Nc2nc3ccccc3[nH]2)cc1 | 15.7 | 5.4 | -2.0 | 81.9* | -2.2 | 1.0 | 8.0
Cc1cnc(NC(=O)c2cc3ccccc3o2)s1 | 9.7 | 9.9 | -0.8 | 81.1* | -5.1 | 0.1 | 0.4
Cc1cccc(C)c1OCCNC(=O)OCc1ccccc1 | 0.7 | 15.8 | -0.2 | -0.8 | -4.7 | -0.1 | x
CN(c1cccc(NC(=O)c2ccc(N(C)S(=O)(=O)c3ccccc3)cc2)c1)S(C)(=O)=O | -4.4 | -15.2 | -0.8 | 0.6 | 2.1 | -1.0 | x
COc1cc(/C=N/NC(=O)C(=O)Nc2ccccn2)ccc1O | 0.5 | 6.5 | -0.5 | 0.4 | -0.8 | -0.6 | x
C=CCn1c(NS(=O)(=O)c2ccccc2)c(S(=O)(=O)c2ccc(C)cc2)c2nc3ccccc3nc21 | -1.6 | 3.5 | 99.2* | 10.8 | 1.5 | 0.6 | x | DTT redox conf=>50
C(=N\Nc1nc2ccccc2[nH]1)/c1ccc2c(c1)OCO2 | 18.8 | 8.4 | -0.7 | 79.2* | -12.6 | -1.3 | 8.9
Cc1ccc2nc(C)cc(C(=O)N3CCCC(CO)(Cc4ccccc4C)C3)c2c1 (stereo not drawn) | 2.4 | 34.1 | -1.1 | -0.1 | -4.0 | -0.2 | x
CCC(C)C(NC(N)=O)C(=O)Nc1ccc(C(=O)OC)cc1 (stereo not drawn) | 0.5 | -20.6 | -2.0 | 77.8* | -5.2 | 0.1 | 4.1
CC1CCCCN1CCNC(=O)c1cc2c(=O)n(C)c3ccccc3c2n1C (stereo not drawn) | 7.1 | 12.6 | -2.9 | 81.5* | 7.1 | 0.2 | 37.2
N#C/C(=C\C=C\c1ccccc1[N+](=O)[O-])C(=O)NC1CCCCC1 | -1.7 | 6.3 | 0.2 | 75.4* | -2.1 | 0.5 | 0.1
O=C1C=CC(O)(c2cc(=O)c3c(O)cc(O)cc3o2)C=C1 | -15.4 | -3.1 | 0.6 | 124.9* | -2.5 | -0.1 | 166.2*

From PubChem BioAssay
